Measurements published in PubChem BioAssay.
Calls of active or inactive are those of the source.

Tests used:
[1] = optical density shifts of acrAB sulA E. coli – strain DRC41, OD650, 48 h, E. coli filamentation inducer project, primary screen (AID 1152); details: higher = more signal, called active from +8 up or from −8 down;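 note: E. coli MC1000 strain DRC41 lacking acrAB efflux pump and sulA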
[2] = probe aLefty1 binding on compound microarray – biochemical, small-molecule microarray, 635/667 nm fluorescence, primary screen (AID 1153); details: higher = more signal;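 note: score merges spot fluorescence with signal-to-noise ratio from the scanned slide images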
[3] = plasmodial surface anion channel blockers, osmotic lysis – cell-based, P. falciparum Indochina, OD700, 1 h, primary screen (AID 1154); details: P. falciparum Indochina infected RBC osmotic lysis, higher = more signal, called active from +8 up or from −8 down
[4] = plasmodial surface anion channel blockers, osmotic lysis – cell-based, P. falciparum Indochina, OD700, 2 h, primary screen (AID 1155);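 note: lysis reports solute entry through the parasite surface anion channel PSAC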; details: P. falciparum Indochina infected erythrocytes, higher = more signal, called active from +8 up or from −8 down
[5] = changes in parasitized red cell lysis, either direction – P. falciparum Indochina, OD700, 3 h, PSAC antagonist project, primary screen (AID 1156); details: P. falciparum-infected erythrocytes, osmotic lysis, higher = more signal, called active from +8 up or from −8 down
[6] = plasmodial surface anion channel blockers, osmotic lysis – cell-based, P. falciparum Indochina, OD700, 18 h, primary screen (AID 1157); details: P. falciparum Indochina infected erythrocytes, osmotic lysis OD700, 18 h; higher = more signal, called active from +8 up or from −8 down
[7] = S6 kinase pathway phospho-S6 level changes – cell-based, A549, cytoblot, luminescence, serum-stimulated, primary screen (AID 1158); details: 5 h, higher = more signal;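 note: serum-stimulated A549 lung adenocarcinoma cells; signal is phosphorylated S6 detected by cytoblot immunostaining with HRP secondary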
[8] = biological target: NADPH oxidase 2 (Homo sapiens) (UniProt P04839); experiment: compounds shifting NOX2 Amplex Red fluorescence – cell-based, HEK293-NOX2, PMA-stimulated, NOX inhibitor project, primary screen (AID 1159); details: 45 min, higher = more signal, called active from +8 up or from −8 down; note: test concentration not given here
[9] = biological target: NADPH oxidase 4 (Homo sapiens) (UniProt Q9NPH5); experiment: compounds shifting NOX4 Amplex Red fluorescence – cell-based, HEK293-NOX4, tetracycline-induced, NOX inhibitor project, primary screen (AID 1160); details: HEK293-NOX4, Amplex Red H2O2 fluorescence, 45 min; higher = more signal, called active from +8 up or from −8 down
[10] = biological target: NADPH oxidase 5 (Homo sapiens) (UniProt Q96PH1); experiment: compounds shifting NOX5 Amplex Red fluorescence – cell-based, HEK293-NOX5, NOX inhibitor project, primary screen (AID 1161); details: HEK293-NOX5, ionomycin, 45 min, higher = more signal
Sequence of NADPH oxidase 5 (Homo sapiens) (Q96PH1 whole entry, looked up): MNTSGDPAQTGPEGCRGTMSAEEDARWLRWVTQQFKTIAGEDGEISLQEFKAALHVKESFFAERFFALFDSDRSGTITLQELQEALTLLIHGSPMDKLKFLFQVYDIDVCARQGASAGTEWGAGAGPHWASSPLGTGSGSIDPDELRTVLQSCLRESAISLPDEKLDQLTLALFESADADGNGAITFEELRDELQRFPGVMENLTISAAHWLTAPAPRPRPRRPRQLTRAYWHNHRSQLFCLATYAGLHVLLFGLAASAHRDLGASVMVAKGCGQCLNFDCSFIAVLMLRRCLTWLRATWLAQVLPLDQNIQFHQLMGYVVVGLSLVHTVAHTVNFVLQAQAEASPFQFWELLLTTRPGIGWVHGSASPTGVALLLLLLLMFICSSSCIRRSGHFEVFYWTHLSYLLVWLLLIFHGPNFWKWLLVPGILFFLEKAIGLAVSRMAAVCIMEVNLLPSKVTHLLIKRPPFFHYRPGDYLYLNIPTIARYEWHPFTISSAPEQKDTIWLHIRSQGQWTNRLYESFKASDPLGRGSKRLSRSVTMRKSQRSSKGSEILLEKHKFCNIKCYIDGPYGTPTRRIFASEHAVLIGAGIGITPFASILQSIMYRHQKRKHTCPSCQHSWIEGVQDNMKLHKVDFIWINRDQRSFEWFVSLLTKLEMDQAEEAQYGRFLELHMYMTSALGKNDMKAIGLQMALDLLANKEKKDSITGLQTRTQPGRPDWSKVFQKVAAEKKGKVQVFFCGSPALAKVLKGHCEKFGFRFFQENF

Sequence of NADPH oxidase 2 (Homo sapiens) (P04839 whole entry, looked up): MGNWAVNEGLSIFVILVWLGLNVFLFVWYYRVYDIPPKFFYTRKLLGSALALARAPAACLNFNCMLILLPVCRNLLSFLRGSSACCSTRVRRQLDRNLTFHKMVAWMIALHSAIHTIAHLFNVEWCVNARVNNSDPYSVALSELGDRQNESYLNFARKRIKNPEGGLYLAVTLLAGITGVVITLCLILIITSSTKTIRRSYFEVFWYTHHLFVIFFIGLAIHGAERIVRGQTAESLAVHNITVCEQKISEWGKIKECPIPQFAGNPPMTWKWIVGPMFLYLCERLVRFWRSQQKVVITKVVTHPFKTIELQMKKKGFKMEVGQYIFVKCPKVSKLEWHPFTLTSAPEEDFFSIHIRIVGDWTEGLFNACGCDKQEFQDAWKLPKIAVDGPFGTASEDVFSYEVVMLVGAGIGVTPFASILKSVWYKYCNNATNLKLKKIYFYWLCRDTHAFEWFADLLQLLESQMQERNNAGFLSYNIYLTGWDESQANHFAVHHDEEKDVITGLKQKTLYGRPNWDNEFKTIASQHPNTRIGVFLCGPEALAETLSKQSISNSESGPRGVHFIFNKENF
Sequence of NADPH oxidase 4 (Homo sapiens) (Q9NPH5 whole entry, looked up): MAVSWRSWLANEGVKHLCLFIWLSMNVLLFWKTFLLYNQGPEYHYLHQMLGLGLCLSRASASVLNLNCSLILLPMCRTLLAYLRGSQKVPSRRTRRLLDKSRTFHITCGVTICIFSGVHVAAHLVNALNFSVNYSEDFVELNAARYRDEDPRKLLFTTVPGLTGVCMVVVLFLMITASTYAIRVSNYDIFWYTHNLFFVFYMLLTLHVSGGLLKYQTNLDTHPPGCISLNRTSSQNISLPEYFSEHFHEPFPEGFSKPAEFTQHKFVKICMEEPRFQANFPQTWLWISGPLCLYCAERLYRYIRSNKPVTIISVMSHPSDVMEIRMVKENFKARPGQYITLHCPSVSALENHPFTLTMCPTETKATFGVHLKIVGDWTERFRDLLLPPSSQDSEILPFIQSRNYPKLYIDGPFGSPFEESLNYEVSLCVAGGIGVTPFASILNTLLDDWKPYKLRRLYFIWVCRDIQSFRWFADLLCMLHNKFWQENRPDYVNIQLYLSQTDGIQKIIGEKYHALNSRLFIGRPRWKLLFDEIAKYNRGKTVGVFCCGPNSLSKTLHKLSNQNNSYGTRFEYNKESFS

SMILES	z-score [1]	composite z-score [2]	z-score [3]	z-score [4]	z-score [5]	z-score [6]	z-score [7]	z-score [8]	z-score [9]	z-score [10]
CCOC(=O)C[C@H]1[C@H](OC(=O)c2cc3ccccc3oc2=O)[C@@H](NC(=O)c2ccc(-c3ccccc3)cc2)c2cc(OCCCO)ccc2N1C(=O)c1ccc2ccccc2n1	-0.216 (inactive)	0.132	3.37 (inactive)	1.07 (inactive)	0.723 (inactive)	0.523 (inactive)	-0.577	0.858 (inactive)	0.688 (inactive)	1.11
COC(=O)[C@@]1(Cc2ccccc2)[C@H]2c3cc(C(=O)N(C)C)n(CCN4CNCC4=O)c3C[C@H]2CN1C(=O)c1ccccc1	-0.65 (inactive)	0.673	0.274 (inactive)	0.759 (inactive)	0.307 (inactive)	0.789 (inactive)	-0.646	0.61 (inactive)	0.554 (inactive)	0.0884
COCCOC(=O)N1C(=O)[C@@]2(c3cc(C#CC4=CCCCC4)ccc31)[C@H](C(N)=O)[C@H]1C(=O)O[C@H](c3ccccc3)[C@H](c3ccccc3)N1[C@@H]2c1ccccc1OCCO	-0.172 (inactive)	0.199	3.63 (inactive)	2.55 (inactive)	0.629 (inactive)	2.15 (inactive)	-0.332	2.16 (inactive)	0.932 (inactive)	1.42
COC(=O)c1cn(C[C@@H](Cc2ccccc2)NC(=O)N[C@H](CO)CCc2oc(C(C)=O)c(C(=O)OC)c2C(=O)OC)nn1	0.555 (inactive)	0.238	14.3 (active)	2.29 (inactive)	1.08 (inactive)	0.872 (inactive)	0.419	0.744 (inactive)	1.01 (inactive)	1.84
COc1ccc([Si](C)(C)[C@@H]2[C@@H](CC(=O)N3Cc4ccccc4C[C@H]3CO)O[C@]3(C(=O)N(Cc4cccc(N5C(=O)c6cccc7cccc5c67)c4)c4ccccc43)[C@H]2C)cc1	-0.721 (inactive)	-0.0601	2.4 (inactive)	0.963 (inactive)	-0.369 (inactive)	0.376 (inactive)	0.015	-0.579 (inactive)	0.668 (inactive)	2.34
C=CCN1Cc2ccccc2[C@H]2OC(c3ccc(OCCCO)cc3)=N[C@@]2(CC=C)C1=O	0.831 (inactive)	0.692	29.9 (active)	25.7 (active)	1.97 (inactive)	6.4 (inactive)	0.0524	-1.66 (inactive)	0.367 (inactive)	0.034
O=C1O[C@H](c2ccccc2)[C@H](c2ccccc2)N2[C@H]1[C@@H](C(=O)Nc1nc3ccccc3s1)[C@]1(C(=O)Nc3ccccc31)[C@H]2c1ccc(OCCO)cc1	-0.222 (inactive)	-0.0099	3.55 (inactive)	2.95 (inactive)	0.458 (inactive)	2.31 (inactive)	-0.357	0.499 (inactive)	0.4 (inactive)	0.992
